Test results from PubChem BioAssay.
The source made the active and inactive calls.

Experiments:
[1] = E. coli DRC41 culture turbidity changes, primary screen, E. coli filamentation inducer project, strain DRC41, OD650, 48 h (AID 1152);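 also: E. coli MC1000 strain DRC41 lacking acrAB efflux pump and sulA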; conditions: E. coli DRC41 (acrAB sulA), higher = more signal, called active from +8 up or from −8 down
[2] = small-molecule binders of probe aLefty1, primary screen, biochemical, small-molecule microarray, 635/667 nm fluorescence (AID 1153); conditions: higher = more signal;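 also: score merges spot fluorescence with signal-to-noise ratio from the scanned slide images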
[3] = PSAC antagonists in infected red cells, primary screen, cell-based, P. falciparum Indochina, OD700, 1 h (AID 1154); conditions: P. falciparum Indochina infected RBC osmotic lysis, higher = more signal, called active from +8 up or from −8 down
[4] = PSAC antagonists in infected red cells, primary screen, cell-based, P. falciparum Indochina, OD700, 2 h (AID 1155);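 also: lysis reports solute entry through the parasite surface anion channel PSAC; channel blockers reduce lysis of infected cells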; conditions: P. falciparum Indochina infected erythrocytes, osmotic lysis OD700; higher = more signal, called active from +8 up or from −8 down
[5] = osmotic lysis modulators in infected erythrocytes, primary screen, PSAC antagonist project, cell-based, P. falciparum Indochina, OD700, 3 h (AID 1156); conditions: higher = more signal, called active from +8 up or from −8 down
[6] = PSAC antagonists in infected red cells, primary screen, cell-based, P. falciparum Indochina, OD700, 18 h (AID 1157); conditions: P. falciparum Indochina infected erythrocytes, osmotic lysis OD700, 18 h; higher = more signal, called active from +8 up or from −8 down
[7] = modulators of S6 phosphorylation in cells, primary screen, cell-based, A549, cytoblot, luminescence, serum-stimulated (AID 1158); conditions: A549 phospho-S6 cytoblot, 5 h, higher = more signal;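 also: serum-stimulated A549 lung adenocarcinoma cells; signal is phosphorylated S6 detected by cytoblot immunostaining with HRP secondary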
[8] = molecular target: NADPH oxidase 2 (Homo sapiens) (UniProt P04839); assay: NOX2-dependent H2O2 signal modulators, primary screen, NOX inhibitor project, cell-based, HEK293-NOX2, PMA-stimulated, Amplex Red fluorescence (AID 1159); conditions: 45 min, higher = more signal, called active from +8 up or from −8 down; also: test concentration not given here
[9] = molecular target: NADPH oxidase 4 (Homo sapiens) (UniProt Q9NPH5); assay: NOX4-dependent H2O2 signal modulators, primary screen, NOX inhibitor project, cell-based, HEK293-NOX4, tetracycline-induced, Amplex Red fluorescence (AID 1160); conditions: 45 min, higher = more signal, called active from +8 up or from −8 down
[10] = molecular target: NADPH oxidase 5 (Homo sapiens) (UniProt Q96PH1); assay: NOX5-dependent H2O2 signal modulators, primary screen, NOX inhibitor project, cell-based, HEK293-NOX5, Amplex Red fluorescence (AID 1161); conditions: HEK293-NOX5, ionomycin, 45 min, higher = more signal
Sequence of NADPH oxidase 5 (Homo sapiens) (Q96PH1 whole entry, looked up): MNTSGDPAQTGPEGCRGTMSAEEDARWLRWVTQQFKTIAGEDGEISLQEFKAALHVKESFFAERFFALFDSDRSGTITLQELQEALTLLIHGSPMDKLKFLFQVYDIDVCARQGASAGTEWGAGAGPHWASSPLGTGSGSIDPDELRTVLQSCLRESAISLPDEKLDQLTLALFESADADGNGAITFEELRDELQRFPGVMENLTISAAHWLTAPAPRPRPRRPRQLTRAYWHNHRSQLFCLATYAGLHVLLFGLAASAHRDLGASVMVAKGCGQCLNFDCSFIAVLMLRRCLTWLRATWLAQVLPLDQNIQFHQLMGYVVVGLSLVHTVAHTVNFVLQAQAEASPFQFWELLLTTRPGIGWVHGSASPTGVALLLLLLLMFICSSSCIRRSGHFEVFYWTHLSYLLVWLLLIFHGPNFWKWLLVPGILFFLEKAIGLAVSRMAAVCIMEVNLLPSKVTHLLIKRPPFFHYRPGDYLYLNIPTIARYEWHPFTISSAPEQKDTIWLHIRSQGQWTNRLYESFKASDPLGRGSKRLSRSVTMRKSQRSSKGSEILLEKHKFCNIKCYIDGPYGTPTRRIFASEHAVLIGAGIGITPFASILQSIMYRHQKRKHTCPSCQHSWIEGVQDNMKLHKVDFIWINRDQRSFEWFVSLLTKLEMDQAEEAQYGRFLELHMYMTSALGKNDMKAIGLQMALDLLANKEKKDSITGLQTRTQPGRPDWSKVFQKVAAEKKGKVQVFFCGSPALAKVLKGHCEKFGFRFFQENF

Sequence of NADPH oxidase 4 (Homo sapiens) (Q9NPH5 whole entry, looked up): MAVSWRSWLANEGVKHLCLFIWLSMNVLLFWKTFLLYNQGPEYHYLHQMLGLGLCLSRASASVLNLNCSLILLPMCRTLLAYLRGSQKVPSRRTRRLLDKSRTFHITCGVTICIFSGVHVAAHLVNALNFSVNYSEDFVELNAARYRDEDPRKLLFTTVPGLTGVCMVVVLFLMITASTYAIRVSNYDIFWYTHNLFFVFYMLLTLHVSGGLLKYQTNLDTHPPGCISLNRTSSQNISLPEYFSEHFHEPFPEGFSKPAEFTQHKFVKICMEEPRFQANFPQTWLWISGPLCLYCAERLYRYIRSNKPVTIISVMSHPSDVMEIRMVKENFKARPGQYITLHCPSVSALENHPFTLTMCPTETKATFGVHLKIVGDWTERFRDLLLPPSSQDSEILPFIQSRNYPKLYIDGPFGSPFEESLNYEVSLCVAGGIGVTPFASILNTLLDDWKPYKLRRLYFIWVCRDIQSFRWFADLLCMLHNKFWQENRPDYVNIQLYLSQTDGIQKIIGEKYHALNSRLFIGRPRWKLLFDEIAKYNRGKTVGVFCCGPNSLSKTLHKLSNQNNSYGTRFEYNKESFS
Sequence of NADPH oxidase 2 (Homo sapiens) (P04839 whole entry, looked up): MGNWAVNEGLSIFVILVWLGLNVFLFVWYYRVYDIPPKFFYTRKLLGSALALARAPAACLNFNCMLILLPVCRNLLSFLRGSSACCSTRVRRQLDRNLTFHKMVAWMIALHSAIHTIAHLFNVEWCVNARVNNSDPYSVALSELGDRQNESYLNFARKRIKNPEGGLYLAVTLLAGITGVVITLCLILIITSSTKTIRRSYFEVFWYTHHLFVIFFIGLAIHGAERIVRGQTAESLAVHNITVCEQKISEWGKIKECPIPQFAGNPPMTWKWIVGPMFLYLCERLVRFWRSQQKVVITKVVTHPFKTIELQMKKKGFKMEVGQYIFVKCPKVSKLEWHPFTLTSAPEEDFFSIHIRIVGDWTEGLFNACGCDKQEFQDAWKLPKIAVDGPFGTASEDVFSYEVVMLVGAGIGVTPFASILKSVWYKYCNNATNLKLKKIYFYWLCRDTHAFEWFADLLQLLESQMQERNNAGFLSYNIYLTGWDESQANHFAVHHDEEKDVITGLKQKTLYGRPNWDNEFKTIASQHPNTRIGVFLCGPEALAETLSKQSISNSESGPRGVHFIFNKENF

Compound | z-score [1] | composite z-score [2] | z-score [3] | z-score [4] | z-score [5] | z-score [6] | z-score [7] | z-score [8] | z-score [9] | z-score [10]
COCCOC(=O)N1C(=O)[C@@]2(c3cc(C#Cc4ccc(OC)cc4)ccc31)[C@H](c1ccc(OCCO)cc1)N1[C@H](c3ccccc3)[C@H](c3ccccc3)OC(=O)[C@H]1[C@@H]2C(=O)NC[C@H](O)c1ccccc1 | -0.0906 (inactive) | 0.257 | 4.14 (inactive) | 2.07 (inactive) | 0.0276 (inactive) | 1.24 (inactive) | -0.539 | 1.27 (inactive) | 0.708 (inactive) | 1.11
COC(=O)[C@@]1(Cc2ccc(OC)cc2)[C@H]2c3cc(C(=O)N4CCCC4)n(Cc4c(CO)[nH]cc(C)c4=O)c3C[C@H]2CN1C(=O)c1ccccc1 | -0.552 (inactive) | 0.213 | 0.843 (inactive) | -0.163 (inactive) | 0.455 (inactive) | -1.46 (inactive) | 2.57 | 0.753 (inactive) | 0.386 (inactive) | -4.96
CC(C)(C)N1CC=CC23O[C@@H]4/C=C\CCCOC(=O)C4[C@H]2C(=O)N(CCCO)[C@@H]3C1=O (stereo not given in full) | -0.455 (inactive) | 0.0927 | 0.46 (inactive) | 0.223 (inactive) | -0.772 (inactive) | 0.429 (inactive) | 0.0241 | 1.63 (inactive) | 0.724 (inactive) | 2.51
COCCOC(=O)N1C(=O)[C@@]2(c3cc(C#CC4(O)CCCCCC4)ccc31)[C@H](c1ccc(O)cc1)N1[C@H](c3ccccc3)[C@H](c3ccccc3)OC(=O)[C@H]1[C@@H]2C(=O)N1CCCCCCC1 | 0.341 (inactive) | 1.08 | 1.13 (inactive) | 0.928 (inactive) | 0.0786 (inactive) | 0.166 (inactive) | -0.363 | 1.61 (inactive) | 0.0838 (inactive) | 1.41
COCCCNC(=O)[C@@]1(CCC(=O)OC(C)(C)C)COC(c2ccc(OCCCO)cc2)=N1 | 0.42 (inactive) | 0.205 | 23.6 (active) | 4.91 (inactive) | 0.873 (inactive) | 0.766 (inactive) | -0.169 | -2.51 (inactive) | 0.195 (inactive) | -0.0784
C=CCOC(=O)[C@@H]1[C@H]2C(=O)O[C@H](c3ccccc3)[C@H](c3ccccc3)N2[C@H](c2ccc(OCCOC(=O)[C@H]3C[C@H]4C(=O)NCC(=O)N4[C@H]3c3cccc(OCCO)c3)cc2)[C@@]12C(=O)Nc1ccc(I)cc12 | -0.27 (inactive) | 0.248 | 1.5 (inactive) | 1.56 (inactive) | 1.06 (inactive) | 1.26 (inactive) | 0.117 | 1.54 (inactive) | 0.436 (inactive) | 1.55
CC(C)NC(=O)[C@@H]1c2ccccc2C(=O)N(Cc2ccc(OC(F)(F)F)cc2)[C@H]1c1ccc(CO)cc1 | -0.376 (inactive) | 1.24 | 2.18 (inactive) | -0.0655 (inactive) | 2.65 (inactive) | 0.179 (inactive) | -0.065 | 0.412 (inactive) | -0.27 (inactive) | 1.87
COc1ccc(C(O)C2C=CC3C(=O)N(c4ccccc4)C(=O)C3N2Nc2ccc([N+](=O)[O-])cc2)c2ccccc12 (stereo not given) | -1.31 (inactive) | 0.364 | 9.23 (active) | 2.13 (inactive) | 0.722 (inactive) | 1.12 (inactive) | -0.446 | -0.273 (inactive) | -0.96 (inactive) | -1.55
CCOC(=O)C1=CC[C@@H](c2ccc(OC)cc2)N(S(=O)(=O)c2ccc(C)cc2)[C@H]1CC | 0.938 (inactive) | -0.0018 | 2.22 (inactive) | -0.258 (inactive) | -1.07 (inactive) | -1.62 (inactive) | 1.27 | 0.0165 (inactive) | -0.911 (inactive) | 0.209
COc1ccc(C(=O)Nc2ccc3c(c2)[C@@]2(O[C@H](CCO)[C@@H]([Si](C)(C)c4ccc(OC)cc4)[C@@H]2C)C(=O)N3Cc2ccccc2)cc1 | -0.134 (inactive) | 0.778 | 3.2 (inactive) | 0.98 (inactive) | 0.768 (inactive) | -0.188 (inactive) | 0.721 | -4.96 (inactive) | -1.62 (inactive) | 0.371
C=CCC(OC(C)=O)[C@@H]1[C@@H](N(Cc2cc3ccccc3o2)C(=O)c2cccc3ccccc23)c2cc(OCCCO)ccc2N1C(=O)c1ccc2ccccc2n1 (stereo not given in full) | 0.595 (inactive) | -0.239 | 1.53 (inactive) | 0.26 (inactive) | 0.266 (inactive) | 0.506 (inactive) | 0.231 | 0.889 (inactive) | -0.605 (inactive) | -1.64
